Results published in PubChem BioAssay AID1362 (SRMLSC, 2008).
About 4,000 (2.1%) of roughly 190,000 compounds were called active. Rule as the data show it: active = inhibition above about 58%; inactive = the rest, inconclusive results apart; tested in S. cerevisiae. What follows is part of a selection rich in actives, with near analogues and random picks from the rest.

Experiment: growth inhibition of WT strain, primary screen, mitochondrial fusion inhibitor project, WT and mutant strains, chemical genetic (AID 1362)
Conditions: mitochondrial fusion phenotypic screen, at 10 µM
[1] = WT strain, growth inhibition, stronger effect = higher value

Row | SMILES | inhibition [1] | inhibition (mutant strain inhibition) [%]
1 | COCCn1c(CN(Cc2ccccc2)Cc2ccccc2)nc2c1c(=O)n(C)c(=O)n2C | 13% (inactive) | -1.28
2 | CCC(C)(C)n1nnnc1C(c1cccs1)N1CCN(Cc2ccccc2)CC1 (configuration not stated) | 10.3% (inactive) | 21.9
3 | O=C(Nc1ccc2nc3n(c(=O)c2c1)CCCCC3)c1ccccc1Cl | -2.99% (inactive) | -3.04
4 | O=C(C1CCN(C2CCN(Cc3cccc4c3OCO4)CC2)CC1)N1CCOCC1 | 5.02% (inactive) | 2.36
5 | Cc1ccc(Sc2cc(N3CCOCC3)nc(-c3ccccc3)n2)cc1 | -0.33% (inactive) | 3.68
6 | CC(C)(CNCC(O)c1ccccc1)N1CCOCC1 (configuration not stated) | 64% (active) | 5.08
7 | Cc1ccc(NC(=O)c2csc3c2CCCC3)cc1 | 11.5% (inactive) | 21.5
8 | O=C(/C=C/c1ccc(Cl)cc1)N1CCN(c2ccccc2[N+](=O)[O-])CC1 | 65.4% (active) | 39.2
9 | CCCc1cc(-c2n[nH]c(=S)n2CC)c2ccccc2n1 | -17.6% (inactive) | -14.6
10 | COc1ccc(F)cc1C(=O)C1CCCN(C(=O)CCc2ccccn2)C1 (configuration not stated) | 15.2% (inactive) | -2.96
11 | C/C(=C\c1ccco1)CN1CCC(N2CCC(C(=O)N3CCOCC3)CC2)CC1 | -2.61% (inactive) | 2.35
12 | Oc1ccc(N2CCN(C(=S)NCc3ccccc3)CC2)cc1 | -2.43% (inactive) | 0.26
13 | Cc1cc(-c2nnc(CCC(=O)NC(c3ccccc3)c3ccccc3)o2)no1 | 7.01% (inactive) | 6.86
14 | CC1(C)C=C2[C@H]3CC[C@@H]4[C@@]5(C)CCC(=O)C(C)(C)[C@@H]5CC[C@@]4(C)[C@]3(C)CC[C@@]2(C(=O)O)CC1 | 59.1% (active) | -18.6
15 | O=C(c1ccccc1)c1ccc2nc(N3CCCCC3)c3nncn3c2c1 | 60.2% (active) | 50.8
16 | c1ccc(CC2CCN(c3nc4ccccc4n4cnnc34)CC2)cc1 | 55.9% (inactive) | 25.1
17 | COC(=O)Cc1nc2ccccc2[nH]1 | 16.6% (inactive) | 14
18 | Cc1cccc(N2CCN(C(=O)c3ccccc3NC(=O)C3CCCCC3C(=O)O)CC2)c1 (configuration not stated) | -3.08% (inactive) | -3.64
19 | Clc1ccc(-c2ncc3ccccn23)c(Cl)c1 | 24.3% (inactive) | 2.24
20 | CC1=NNC(=O)C1CCC(=O)N/N=C\c1ccc(Cl)c(Cl)c1 (configuration not stated) | -6.04% (inactive) | 2.78
21 | CCC1(CC)Cc2ccccc2-c2nc3ccccc3c(=O)n21 | -30.3% (inactive) | 0.33
22 | O=c1c2ccccc2nc2n1C1(CCCCC1)Cc1ccccc1-2 | 61.2% (active) | 9.31
23 | Cc1noc(C)c1CSCC(=O)Nc1nc2ccc(Oc3ccccc3)cc2s1 | 71.3% (active) | 34.8
24 | CSc1ccc(C(=O)C2CCCN(C(=O)c3ccc(C)nc3)C2)cc1 (configuration not stated) | 0.28% (inactive) | -10.8
25 | COc1ccc(CN2CC(C(=O)NCCN3CCN(c4ccccc4F)CC3)CC2=O)cc1 (configuration not stated) | 5.07% (inactive) | 14.3
26 | Cc1nn(-c2ccccc2)c(Cl)c1C(=O)Nc1ccccc1 | 24.7% (inactive) | -5.62
